FMDV antiviral: blocks foot and mouth disease virus | FMDV antiviral cell-based qHTS | Potency, µM (series often up to 57.9 µM), usual class: inhibitors | hit rate 1.2% among 410,000 | AID 1159524; calls by dose curve; tested in HEK293T cells; note: read-out not given here; nearly all actives have a fitted effect of over 45% in size
HCMV inh: blocks human cytomegalovirus replication; HFF cells, HCMV-luciferase reporter, 72 h; hits give low values; activity change, negative = inhibition, % at 57.5 µM; hit rate 4.5% among 410,000; AID 1259415; in the data active = activity change below about -60%; inconclusive = no clear call, values can overlap the other calls; inactive = above about -39%
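Inhibition of viral replication was scored as loss of reporter luminescence in HFFs infected with HCMV-luciferase (MOI 1 PFU/cell) for 72 h; compounds tested at 2 doses, normalized to buffer and Salinomycin controls.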
HCV inh: inhibitors of hepatitis C virus infection; Huh7.5.1 HCVcc-Cre infection, luciferase reporter, 44 h; Potency, µM (top dose mostly 41.8 µM), hits mostly inhibitors; hit rate 3.4% among 340,000; AID 651820; active = well fitted inhibition curve with a large enough effect; inconclusive = small, poorly fitted or top-dose-only effect, or another doubt; inactive = no such curve, though single readings can be large or run the other way
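1,000 cells/well; 4 h culture; + compound; + HCVcc-Cre (~0.5 moi); 44 h; luciferase substrate, RT 15 min; read 15 sec.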
LASV entry inh: inhibitors of Lassa virus binding or cell entry. Lassa virus pseudotype entry inhibition, cell reporter. Potency, µM (doses to about 37.9 µM), hits mostly inhibitors. hit rate 1.2% among 300,000. AID 540256; calls by dose curve; tested in HEK293 cells; note: nearly all actives have a fitted effect of over 50% in size
Marburg entry inh: inhibitors of Marburg virus binding or cell entry; Marburg virus pseudotyped entry inhibition, cell reporter; Potency, µM (highest dose often 37.8 µM), actives largely listed as inhibitors; hit rate 1.8% among 300,000; calls by dose curve; tested in HEK293 cells
Large screens that a line does not name were inactive. A selection: hits, their analogues and other compounds. The true share with any hit is near 7.9%.

COc1cc(=O)n2c(c1C(=O)NC(C)c1ccco1)CCN(CC=C(C)C)CC2 (centres undefined)	none (no result: HCMV inh, HCV inh, LASV entry inh, Marburg entry inh)
CC1(C)CC(=O)C2=C(C1)Oc1nc3ccccc3cc1C2C(C#N)C#N (centres undefined)	FMDV antiviral 8.91µM, HCV inh inconclusive, LASV entry inh 15.8µM, Marburg entry inh inconclusive
CCc1nnc(NC(=O)c2ccncc2)s1	none
COc1ccccc1OCC(=O)Nc1nc(C)c(C)s1	HCV inh inconclusive, LASV entry inh 13µM, Marburg entry inh inconclusive
Cc1cc(C)c(NC(=O)CSc2nc(=O)[nH]c3c2CCCC3)c(C)c1	none (no result: HCV inh, Marburg entry inh)
Cc1cc(N2CCN(C)CC2)nc2ccc(NC(=O)c3ccc(C(C)(C)C)cc3)cc12	FMDV antiviral inconclusive, HCMV inh -106, Marburg entry inh inconclusive (no result: HCV inh)
O=C(/C=C/c1ccccc1)NC(NC(=S)Nc1ccc(Cl)cc1Cl)C(Cl)(Cl)Cl (centres undefined)	HCV inh 10µM, LASV entry inh inconclusive, Marburg entry inh inconclusive (no result: HCMV inh)
COc1ccc(NC(=O)CCn2cnc3onc(-c4ccc(F)cc4)c3c2=O)cc1OC	FMDV antiviral 10µM, HCMV inh -72 (no result: HCV inh, Marburg entry inh)
CCOC(=O)c1c(-c2ccccc2)oc2ccc(NS(=O)(=O)c3ccc(OC)cc3)cc12	LASV entry inh inconclusive, Marburg entry inh inconclusive (no result: HCV inh)
CCOC(=O)Cc1csc(NC(=O)c2ccc3c(c2)OCO3)n1	none
CN(N)c1nc(-c2ccccc2)nnc1C(F)(F)F	HCMV inh -104.5
CC(C)c1ccc(CN2CCN(C(=O)CCl)CC2)cc1	FMDV antiviral 18µM, HCMV inh -69, HCV inh 11µM, LASV entry inh inconclusive, Marburg entry inh inconclusive
Cc1cccc(COc2ccccc2C(=O)N(C)CC(=O)Nc2cccc(F)c2)c1	HCV inh inconclusive (no result: LASV entry inh, Marburg entry inh)
CNC(=S)n1cnc(N)n1	HCMV inh -64.7 (no result: LASV entry inh, Marburg entry inh)
Fc1ccc(NC(=S)Nc2cccc3cnccc23)cc1	none (no result: LASV entry inh)
Cc1cccc(N2CCN(S(=O)(=O)c3cn(C)c(C)n3)CC2)c1C	none (no result: HCV inh, Marburg entry inh)
CN(C)S(=O)(=O)c1cccc(NC(=S)Nc2cccc3cnccc23)c1	FMDV antiviral inconclusive, HCMV inh -71.8, LASV entry inh inconclusive, Marburg entry inh inconclusive
COc1cc(-c2nnc(SCC(=O)NCc3ccccc3Cl)o2)cc(OC)c1OC	FMDV antiviral inconclusive, LASV entry inh inconclusive (no result: HCV inh)
Cc1ccc(S(=O)(=O)N2CCOCC2)cc1C(=O)N1CCc2ccccc21	none
COC(=O)Nc1ccc(S(=O)(=O)N2CCCCC2)cc1	none
CCN1CCN(c2cc(C)c3cc(NC(=O)c4cc(OC)c(OC)c(OC)c4)ccc3n2)CC1	none (no result: HCV inh, Marburg entry inh)
NC(=O)C1(N2CCCCC2)CCN(C(=S)Nc2cc(F)cc(F)c2)CC1	HCMV inh -64
CCCn1nc(NC(=O)C2CCCO2)c2cc3cccc(C)c3nc21 (centres undefined)	HCV inh 11.2µM
CC(C)(C)N=C1NN=C(c2ccc(Cl)cc2)CS1	HCMV inh inconclusive, HCV inh 10µM (no result: LASV entry inh, Marburg entry inh)
COc1ccc(-c2ccc(=O)n(Cc3c(F)cccc3Cl)n2)cc1	HCV inh inconclusive (no result: LASV entry inh, Marburg entry inh)
O=C1C(=Cc2cccc(O)c2O)SC(=S)N1CCCN1CCOCC1	HCMV inh -97.5 (no result: HCV inh, LASV entry inh, Marburg entry inh)
COC(=O)c1ccc(Sc2nnnn2-c2ccccc2)c([N+](=O)[O-])c1	FMDV antiviral 20µM, LASV entry inh inconclusive, Marburg entry inh inconclusive
O=C(CCN1Cc2ccccc2OC(c2ccccc2F)C1)N1CCC(N2CCCC(O)C2)CC1 (centres undefined)	none (no result: HCMV inh, HCV inh, LASV entry inh, Marburg entry inh)
COc1cccc(-c2nc(Oc3cc(C)cc(C)c3)c3ccccc3n2)c1O	none (no result: FMDV antiviral, HCMV inh, LASV entry inh, Marburg entry inh)
COc1cc(/C=N/Nc2ccc(S(N)(=O)=O)cc2)cc(OC)c1OC	FMDV antiviral 28.2µM, HCV inh 10µM, LASV entry inh inconclusive, Marburg entry inh inconclusive
C=CCc1ccc(OCC(O)CN2CCN(Cc3ccc(Cl)cc3)CC2)c(OC)c1 (centres undefined)	HCMV inh inconclusive, HCV inh inconclusive, LASV entry inh inconclusive, Marburg entry inh 8.2µM
CCC1(c2ccccc2)NC(=O)N(CC(=O)Nc2cc(S(=O)(=O)N3CCCCCC3)ccc2OC)C1=O (centres undefined)	HCV inh 14.1µM, LASV entry inh inconclusive, Marburg entry inh inconclusive
O=C(Nc1ccc(-c2nc3cc(NC(=O)c4ccc(Cl)cc4)ccc3o2)cc1)c1ccc(Cl)cc1	none (no result: HCV inh, Marburg entry inh)
Cn1nnnc1SCc1nc2scc(-c3ccccc3)c2c(=O)[nH]1	FMDV antiviral inconclusive (no result: LASV entry inh, Marburg entry inh)
O=C(NCc1ccc2c(c1)OCO2)c1ccc2c(c1)N(Cc1ccccc1F)C(=O)c1ccccc1S2=O (centres undefined)	none (no result: HCV inh)
Oc1ccc(Cn2ccnc2)c2cccnc12	HCV inh inconclusive, LASV entry inh inconclusive, Marburg entry inh inconclusive
O=C(CCc1ccc(S(=O)(=O)N2CCOCC2)cc1)N/N=C/c1ccc(O)c(O)c1O	FMDV antiviral 40µM, HCMV inh -98
COc1ccc(/C=N/Nc2nc3ccccc3[nH]2)cc1OC	Marburg entry inh inconclusive
O=C1CN(C(=O)COc2ccc(Cl)c(Cl)c2)c2ccccc2N1	HCMV inh -66.3
COc1ccc(NC(=O)c2ccc3c(=O)n4nc(Nc5ccccc5C)sc4nc3c2)cc1Cl	none (no result: HCV inh, Marburg entry inh)
CCC(C)(C)n1nnnc1CN1CCN(C(c2ccccc2)c2ccccc2)CC1	FMDV antiviral inconclusive, HCV inh inconclusive, LASV entry inh 13µM
CCCc1oc2ccc(NS(=O)(=O)c3ccc(OC)cc3)cc2c1C(=O)OCC	HCMV inh -83, LASV entry inh 1µM (no result: HCV inh, Marburg entry inh)
O=C(CSc1nccn1Cc1ccco1)Nc1cc(C(F)(F)F)ccc1Cl	none (no result: HCV inh, Marburg entry inh)
Cc1ccccc1C1c2[nH]c3ccccc3c2C[C@H]2C(=O)N(c3ccccc3C(=O)NCCCN3CCOCC3)C(=O)N12 (some centres undefined)	HCV inh 1.1µM (no result: LASV entry inh, Marburg entry inh)
COc1ccc2c(c1)C(n1ccc3ccccc31)C(=O)N2Cc1ccc(C(C)C)cc1 (centres undefined)	none (no result: FMDV antiviral, HCV inh, LASV entry inh, Marburg entry inh)
CCN(CC)c1cc(C)c2cc(NC(=O)/C=C/c3ccccc3OC(C)C)ccc2n1	HCMV inh inconclusive, Marburg entry inh inconclusive (no result: HCV inh)
CC(C)(C)C(=O)NC1(C(F)(F)F)C(=O)Nc2c1c(=O)[nH]c(=O)n2-c1ccccc1 (centres undefined)	none (no result: HCV inh)
O=C(/C(=C/c1ccc(Cl)cc1)c1nc2ccccc2[nH]1)c1cccs1	FMDV antiviral inconclusive, HCV inh 11.2µM (no result: HCMV inh, LASV entry inh)
CCOC(=O)C1CCN(C(=O)c2ccc(NS(=O)(=O)c3ccc4[nH]c(=O)[nH]c4c3)cc2)CC1	none (no result: LASV entry inh, Marburg entry inh)
CCCNC(=O)c1nnc2n1CCN(C(=O)c1ccc(F)c(F)c1)C2	none (no result: FMDV antiviral, HCV inh, LASV entry inh, Marburg entry inh)
O=C(Nc1ccc(Cc2ccncc2)cc1)C1CCC(N2C(=O)C3C4C=CC(C4)C3C2=O)CC1 (centres undefined)	HCMV inh -80.3, HCV inh 8.91µM, LASV entry inh inconclusive (no result: FMDV antiviral)
Cn1cccc1/C=C1\CC(C(C)(C)C)C/C(=C\c2cccn2C)C1=O (centres undefined)	HCV inh 2.5µM, Marburg entry inh inconclusive
Cc1ccc(SSc2cc(C)ccc2N)c(N)c1	HCMV inh -80.8, HCV inh inconclusive (no result: LASV entry inh, Marburg entry inh)
C=Cc1ccc(Cn2c(C)c(C(=O)NCc3ccc(C#N)cc3)sc2=O)cc1	FMDV antiviral inconclusive, HCMV inh -60 (no result: HCV inh, LASV entry inh, Marburg entry inh)
OCCNCc1cc(Br)ccc1OCc1ccccc1	HCMV inh -67.6, Marburg entry inh inconclusive
